Screening data as filed in PubChem BioAssay.
Sm TGR block = S. mansoni TGR enzyme inhibition; Q962Y6; purified TGR, DTNB reduction, TNB absorbance 405 nm; Potency, µM (highest dose often 114 µM), inactives show at the highest dose activity change, negative = inhibition, actives largely listed as inhibitors; 3% of 360,000 active; active = well fitted inhibition curve with a large enough effect; inconclusive = small, poorly fitted or top-dose-only effect; inactive = no such curve, though single readings can be large or run the other way; also: potency is read from the fitted curve at half-maximal effect; % is scaled to controls: 0 for no effect and ±100 for the full control effect; nearly all actives have a fitted effect of over 60% in size
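Kinetic colorimetric format: TGR-catalysed, NADPH-driven DTNB reduction monitored via TNB absorbance. Enzyme dispensed at 20 nM; compound exposure 15 min at room temperature before reaction start.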
FMDV inh = antivirals against foot and mouth disease virus; FMDV antiviral cell-based qHTS; Potency, µM (highest dose often 57.9 µM), inactives show at the highest dose activity change, negative = inhibition, actives largely listed as inhibitors; 1.2% of 410,000 active; AID 1159524; calls by dose curve; tested in HEK293T cells; also: read-out not given here; potency is read from the fitted curve at half-maximal effect; % is scaled to controls: 0 for no effect and ±100 for the full control effect; nearly all actives have a fitted effect of over 45% in size
CHX counter = counter-screen for Shiga toxin inhibitors: cycloheximide protein synthesis inhibition; cell reporter, cycloheximide protein synthesis inhibition counterscreen; max response, %; 12% of 300,000 active; AID 2314; in the data active = max response mostly above about 13%, no sharp cut-off; inactive = mostly below about 14%; also: read at 38.3 µM for the half of the compounds with a filed dose; 0% is about no effect
Shiga toxin inh = blocks Shiga toxin action in Vero cells; 9.2% of 290,000 active; inhibition, % at 38.7 µM; Vero cells, Shiga toxin protein synthesis inhibition reporter; in the data active = inhibition mostly above about 28%, no sharp cut-off; inactive = mostly below about 43%; also: 0% is about no effect
* hit, by the source's call. Shown are actives, neighbours in structure and some others; about 12% of the full set was active somewhere.

For CCSc1nncn1/N=C/c1ccc(OC)c(OC)c1 the results were Sm TGR block 3.2%, FMDV inh 29.6%, CHX counter 21.1* and Shiga toxin inh 32.0*.
COc1cc(CCC(=O)NCc2ccc3c(c2)CCN3C(=O)c2cccc(C)c2)cc(OC)c1OC was read as Sm TGR block -13.2% and FMDV inh -5.0%.
`COc1ccc(CCNC(=O)Cn2nnc(C(=O)Nc3ccc(Br)cc3)c2N)cc1OC` gave Sm TGR block -3.3%, FMDV inh -6.7%, CHX counter 31.1* and Shiga toxin inh 18.9.
CN(C)C1C(=O)C(C(N)=O)C(=O)C2(O)C(=O)C3C(=O)c4c(O)ccc(Cl)c4C(O)C3CC12 (stereo not given) was read as CHX counter -3.2 and Shiga toxin inh -19.4.
`Nc1ccccc1SC/C=C/CSc1ccccc1N` gave Sm TGR block -4.0%, FMDV inh 0.0%, CHX counter 36.8* and Shiga toxin inh 68.4*.
Cc1nnc(NC(=O)c2ccc3ccccc3n2)s1 was read as Sm TGR block 0.8%, FMDV inh 48.4%, CHX counter 37.9* and Shiga toxin inh 110.2*.
Screening O=C(Oc1ccccc1)N1CCC2(CCCN(c3ccccn3)C2)CC1 returned FMDV inh -19.7%.
Screening COc1ccc(CNC(=O)Cc2ccc(NC(=O)N3CCCCc4ccccc43)cc2)cc1 returned Sm TGR block 0.3% and FMDV inh 3.8%.
`Cc1ccc(C(=O)N/C(=C/c2ccco2)C(=O)N2CCCCC2)cc1` gave Sm TGR block inconclusive, FMDV inh 51.6%, CHX counter 7.5 and Shiga toxin inh -3.4.
For O=C(CN1C(=O)COc2ccc(S(=O)(=O)N3CCOCC3)cc21)NCc1ccc(Cl)cc1 the results were Sm TGR block 5.9% and FMDV inh -0.9%.
`Cc1ccc(O)c(Nc2nc(-c3ccccc3)nc3ccccc23)c1` gave Sm TGR block -16.6%, FMDV inh -16.4% and CHX counter -2.6.
CCc1ccc(-c2nc(CS(=O)CC(=O)NCc3cccnc3)c(C)o2)cc1 (stereo not given) was read as Sm TGR block 39.8µM*, FMDV inh 3.8%, CHX counter 17.6* and Shiga toxin inh 16.5.
Screening O=C(Nc1ccc(Br)c(Cl)c1)c1ccc(C(=O)Nc2ccc(Br)c(Cl)c2)cc1 returned Sm TGR block -2.5% and FMDV inh inconclusive.
CCc1cc(C(=O)COc2ccc(F)cc2)c(O)cc1O was read as Sm TGR block -0.3%, FMDV inh 18.6%, CHX counter 19.6* and Shiga toxin inh 40.3*.
CC1(C)CC(=O)C(C2C3=C(CC(C)(C)CC3=O)Oc3ccccc32)=C(O)C1 (stereo not given) was read as Sm TGR block 7.94µM*, FMDV inh -14.0%, CHX counter -1.8 and Shiga toxin inh 10.2.
`Cc1ccc(/C(N)=N/OC(=O)Cc2ccccc2)cc1` gave Sm TGR block -3.7%, FMDV inh 50.5%, CHX counter 52.5* and Shiga toxin inh 54.4*.
Screening Cc1[nH]c2ccc(F)cc2c1CCNC(=O)c1cc2cc(Cl)ccc2oc1=O returned Sm TGR block -1.3% and FMDV inh inconclusive.
For Cc1oc(-c2ccccc2Cl)nc1CS(=O)(=O)CC(=O)NC1CCCC1 the results were Sm TGR block 44.7µM*, FMDV inh -10.0%, CHX counter -1.8 and Shiga toxin inh 2.7.
Screening Cc1cccc(NC(=O)/C=C/c2ccc([N+](=O)[O-])s2)c1 returned Sm TGR block -1.9%, FMDV inh 0.0%, CHX counter 1.3 and Shiga toxin inh 21.0.
Screening COc1ccc2c(Cl)c(C(N)=O)sc2c1 returned Sm TGR block 0.0%, FMDV inh 13.9%, CHX counter 19.5* and Shiga toxin inh 10.2.
Oc1ccccc1/C=N/N1CCCCC1 was read as Sm TGR block -2.1%, FMDV inh 51.0%, CHX counter 39.5* and Shiga toxin inh 84.9*.
`Cc1ccc2nc(N(CCCN(C)C)C(=O)c3ccc(S(=O)(=O)N4CCCCCC4)cc3)sc2c1` gave Sm TGR block -7.5%, FMDV inh -24.8%, CHX counter -3.5 and Shiga toxin inh -7.2.
For Cc1ccccc1-c1nc(CS(=O)(=O)CC(=O)N2CCCCC2)c(C)o1 the results were Sm TGR block 22.4µM*, FMDV inh -1.0%, CHX counter 6.5 and Shiga toxin inh -4.4.
`CCCCOc1ccc(S(=O)(=O)Nc2cccc(-c3ccc(N4CCOCC4)nn3)c2)cc1` gave Sm TGR block 4.8% and FMDV inh 30.6%.
COc1cccc(N2CC(NC(=O)c3ccc(S(=O)(=O)N4CCCC4)cc3)CC2=O)c1 (stereo not given) was read as Sm TGR block 19.3% and FMDV inh -0.7%.
Screening COC(=O)c1scc(C#N)c1N/N=C(\C#N)S(=O)(=O)c1ccc(Cl)cc1 returned Sm TGR block 31.6µM*, FMDV inh 14.1µM*, CHX counter -2.4 and Shiga toxin inh 3.5.
`CCC(CC)c1nn2c(=O)cc(COc3ccc(NC(=O)c4ccccc4Cl)cc3)nc2s1` gave Sm TGR block 5.5% and FMDV inh 0.0%.
`CCN(CC)c1ccc(/C=N/NC(=O)c2cccc(N3CCCC3=O)c2)cc1` gave FMDV inh 24.4%, CHX counter 22.9* and Shiga toxin inh 42.0*.
For CCc1ccc(Nc2nnc(SCC(=O)N(C)CC(=O)Nc3ccccc3CC)s2)cc1 the results were Sm TGR block -12.3%, FMDV inh -1.3%, CHX counter 28.2* and Shiga toxin inh 25.7.
Cc1cccc(-c2nc(CS(=O)CC(=O)N3CCCCC3)c(C)o2)c1 (stereo not given) was read as Sm TGR block 35.5µM*, FMDV inh 0.0%, CHX counter -5.1 and Shiga toxin inh -5.0.
Screening COc1cccc(C2=Nn3c(nnc3-c3cccc(OC)c3OC)SC2)c1 returned CHX counter 0.8 and Shiga toxin inh -4.0.
Screening Cc1nnc(N2CCN(C(=O)NC(C)C)CC2)c2nn(-c3ccccc3)c(C)c12 returned Sm TGR block -1.0% and FMDV inh 0.0%.
For COc1ccc(/C(N)=N/OC(=O)Cc2ccc(C)cc2)cc1 the results were Sm TGR block 1.4%, FMDV inh 45.5%, CHX counter 30.1* and Shiga toxin inh 50.1*.
For Clc1ccc(CSc2nnc(-c3ccccn3)n2Cc2ccco2)cc1Cl the results were FMDV inh 0.0%.
Cn1cccc1/C=C1\Cc2ccccc2C1=O was read as Sm TGR block 2.6%, FMDV inh 55.9%, CHX counter 41.5* and Shiga toxin inh active.
`COc1cc(CNc2ccc(O)cc2)cc(Br)c1OCc1ccccc1` gave Sm TGR block -23.4%, FMDV inh -14.0%, CHX counter -1.8 and Shiga toxin inh -3.5.
`COc1ccc(OC)c(NC(=O)C(=S)NC2CCCCC2)c1` gave FMDV inh 4.0%, CHX counter 10.7 and Shiga toxin inh 1.1.
For Cc1csc(NC(=O)CSc2ccccc2F)n1 the results were Sm TGR block -5.0%, FMDV inh 52.7%, CHX counter 36.6* and Shiga toxin inh 83.7*.
C=C(C=O)CC1CC(O)[C@]2(C)OC3CC4OC5C[C@]6(C)O[C@]7(C)CCC8OC9C[C@]%10(C)OC%11C(C)=CC(=O)OC%11CC%10OC9C[C@@H](C)C8OC7CC6O[C@]5(C)CC5OC5C4OC3CC2O1 (stereo not given in full) was read as Sm TGR block 11.2µM*, CHX counter -2.1 and Shiga toxin inh 11.7.
`CCn1ccc2cc(S(=O)(=O)N3CCCN(C(=O)Nc4cc(Cl)ccc4C)CC3)ccc21` gave Sm TGR block 8.7% and FMDV inh -10.9%.
For COc1ccc(OCc2nc3ccc(S(=O)(=O)Nc4ccccc4Cl)cc3[nH]2)cc1 the results were Sm TGR block -2.8%, FMDV inh -12.6%, CHX counter -1.5 and Shiga toxin inh -6.3.
